From ChEMBL document CHEMBL3988442, “University of Dundee, Small-Polar-MMV Screening Library” (2021)
In all, about 48,000 compounds went through this assay and about 13,000 (27%) showed an effect of 50% or more. This is one part of the list.

test system: Wolbachia pipientis; assay: Anti-Wolbachia Cell-Based Screen; assay type: functional; parameters: scale not given: in the data most compounds retested in dose-response had high values; settings: 5 µM

SMILES | Percent Effect
Cn1ccc(C(=O)NC2CCC23CCN(Cc2cccnc2)CC3)c1.O=C(O)C(F)(F)F.O=C(O)C(F)(F)F (configuration not stated) | 0.1855%
COc1ccncc1NCc1cscn1 | 0.2861%
O=C(CCc1ccsc1)N1CCCC(n2cncn2)C1 (configuration not stated) | 119.5%
CC(C)(C)c1ncc(C(=O)NCCS(N)(=O)=O)s1 | -2.112%
Cc1nn(C(C)C)c(C)c1S(=O)(=O)Nc1cccc(C(=O)O)c1 | 0.846%
CC(C)(C)C(=O)NCCC(=O)NS(=O)(=O)c1ccc2c(c1)OCCO2 | -7.979%
Cc1cnc(CNC(=O)c2cc3c(s2)CCN3S(C)(=O)=O)cn1 | -3.088%
CC(=O)CC(C)(C)NC(=O)CCN(C)Cc1ccc(Cl)s1 | 13.53%
O=c1oc(-c2ccc(F)cc2)nn1CC1CCOC1 (configuration not stated) | -10.24%
Cc1cccc(CNC[C@H]2Cn3ccnc3CO2)n1 | -11.54%
CCc1nc(C)sc1CN1CC[C@](C)(O)[C@H](C)C1 | 84.46%
CCc1cnccc1C(=O)NC1CCN(C(=O)C2CCCCC2)CC1 | 87.11%
Cc1noc(C)c1CC(=O)NCC(C(C)C)N1CCOCC1 (configuration not stated) | -3.487%
CNC(=O)C1(c2cnccn2)CCCN1C(=O)c1ccccc1C (configuration not stated) | 116.1%
CCN1CCCC1CN(CCN(C)C)S(=O)(=O)c1cccc(C#N)c1 (configuration not stated) | -13.07%
COC(=O)c1cccc(-c2c[nH]c(C)n2)c1 | -9.245%
O=C(O)c1c(-c2ccncc2)ncc2c1CCN(Cc1ccco1)C2 | 103.7%
CC(C)(C)n1ncc2c1NC(=O)CC2c1ccccc1 (configuration not stated) | 1.075%
O=C1CNc2ncnc(Nc3cnn(Cc4ccccc4F)c3)c2N1 | 112.6%
COc1cccc(N2CCN(Cc3ccc4occc4c3)CC2=O)c1 | 113.8%
CCc1ccc(S(=O)(=O)N2CC[C@@](O)(CCOC)[C@H](C)C2)cc1 | -34.1%
Cc1noc(C)c1C(=O)NCC(O)c1ccc(F)cc1F (configuration not stated) | 3.33%
Cc1ccc(N2CCC3(CCN(C(N)=O)CC3)CC2)nn1 | 5.421%
CCC1c2ccccc2CCN1C(=O)c1ccnc(C(=O)OC)c1 (configuration not stated) | -12.45%
c1ccc(C2CN(C3CC3)CC3(CCN(Cc4ncc[nH]4)CC3)C2)cc1 (configuration not stated) | -18.37%
Cc1cc(C)n(CC2CCCN2CCCS(N)(=O)=O)n1 (configuration not stated) | -6.761%

SMILES | Percent Effect
Cc1cc(CN(C)CCC(O)c2ccccc2)nn1C (configuration not stated) | -3.114%
OCc1cn([C@@H]2c3ccccc3C3(CCNCC3)[C@H]2O)nn1 | -1.268%
CCC(CC)(CC)NC(=O)Nc1nnc(-c2ccccn2)s1 | -4.465%
CCn1c(CN(C)C)nnc1C1CCN(Cc2cccc(C#N)c2)CC1 | -18.18%
N#Cc1c(SCCN2CCCCCC2)sc2c(O)cc(O)nc12 | 100.4%
Cc1cnn(CC2CCCCN2C(=O)c2ccc3nnc(C)n3c2)c1 (configuration not stated) | -9.496%
O=C(CCc1nc2cccnc2[nH]1)NCc1cccnc1 | 5.887%
CCC(CNC(=O)OC)(OC)c1ccccc1 (configuration not stated) | 1.829%
Cc1cn[nH]c1C1COCCN1C(=O)c1ccc2c(c1)CCCC2 (configuration not stated) | 108.4%
O=C(O)c1ccccc1-c1ccc(CN2CCC(CO)CC2)cn1 | 112.1%
CCN1CCN(C(=O)c2c[nH]c(C(C)C)n2)c2ccccc21 | 16.43%
NC(=O)c1cnc(NCC(=O)NCc2ccco2)c(Cl)c1 | -1.038%
CC(C)CC1COCCN1C(=O)Cc1cccs1 (configuration not stated) | -4.501%
CCOC(=O)N1CCC2(CC1)N=C(CCC(C)C)NC2=O | 0.1534%
COc1cc(C2(C(=O)NC3CCN(CC4CC4)CC3)CC2)ccc1C | 28.82%
CN(Cc1ccccc1)CC1(O)CCCN(CC(C)(C)C)C1=O (configuration not stated) | 2.381%
CC(C)n1nc2c(cc1=O)CN(CC1CCCCO1)CC2 (configuration not stated) | 3.458%
O=C(NCc1cccnc1)[C@@H]1C[C@H]2[C@H](CCN2c2ncccn2)O1.O=C(O)C(F)(F)F.O=C(O)C(F)(F)F | -20.81%
Cc1ccc(-c2ccnc(NC(C)c3ncc[nH]3)n2)c(C)n1 (configuration not stated) | 7.863%
Cc1nccn1CC1CCCN1S(=O)(=O)Cc1ccon1 (configuration not stated) | 0.377%
O=C(c1ccsc1)N1C[C@@H]2CCN(C(=O)c3cccc(F)c3)[C@@H]2C1 | -29.62%
CN(C)[C@@H]1CN(Cc2ccccn2)C[C@H]1c1cn(C)c2ccccc12.Cl | 130.6%
Cc1ccc2nc(C(=O)N3C[C@@H](C(=O)O)[C@H](c4ccccc4)C3)cn2c1 | 107.2%
Cn1nc(C(=O)N2CCCC(n3cncn3)C2)ccc1=O (configuration not stated) | -5.25%
Cc1ccccc1CN1CCN(C(=O)CCn2ccccc2=O)CC1 | -43.85%
O=C(Nc1cc2c(cc1Br)OCCO2)NC1CCS(=O)(=O)C1 (configuration not stated) | -24.26%
